PubChem BioAssay AID1159580 (chemical genetic matrix, 2015)
In all, about 5,500 compounds went through this assay and about 2,000 (36%) were called active. About 18% were inconclusive and are not listed. No stated cut-off is given here; in the data, active means normalized growth mostly below about 0.91 (no sharp cut-off); inconclusive means no clear call, values can overlap the other calls; inactive means mostly above about 0.92. This is one part of the list.

Experiment: chemical genetic growth profiling, strain panel (AID 1159580);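 further: tested at 20 µM; growth read once vehicle control cultures reached saturation at 30 °C; 1 = growth at the plate median or of vehicle wells; lower values mean less growth of the strain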
Conditions: growth OD

Measured: normalized growth

COc1cc([C@@H]2c3cc4c(cc3[C@H](OC(C)=O)[C@H]3COC(=O)[C@H]23)OCO4)cc(OC)c1OC
inactive: S. cerevisiae deletion strains, locus YJR066W, strain TOR1, active compounds read low 0.932 | S. cerevisiae deletion strains, locus YKL009W, strain mrt4, active compounds read low 0.972 | S. cerevisiae deletion strains, locus YKL068W, active compounds read low 0.988 | S. cerevisiae deletion strains, locus YKL085W, strain MDH1 (second series), active compounds read low 1 | S. cerevisiae deletion strains, locus YKL085W, strain MDH1, active compounds read low 1 | S. cerevisiae deletion strains, locus YKL160W, strain elf1, active compounds read low 0.999 | S. cerevisiae deletion strains, locus YKL190W, strain CNB1, active compounds read low 1 | S. cerevisiae deletion strains, locus YKR001C, strain vps1, active compounds read low 0.976 | S. cerevisiae deletion strains, locus YKR026C, strain gcn3, active compounds read low 1.01 | S. cerevisiae deletion strains, locus YKR091W, strain srl3, active compounds read low 1.01 | S. cerevisiae deletion strains, locus YLL001W, strain dnm1, active compounds read low 1 | S. cerevisiae deletion strains, locus YLL026W, active compounds read low 1.01 | S. cerevisiae deletion strains, locus YLL041C, strain sdh2, active compounds read low 1.01 | S. cerevisiae deletion strains, locus YLR027C, strain aat2, active compounds read low 1 | S. cerevisiae deletion strains, locus YLR039C, strain RIC1, active compounds read low 0.954 | S. cerevisiae deletion strains, locus YLR058C, strain SHM2, active compounds read low 0.998 | S. cerevisiae deletion strains, locus YLR102C, strain apc9, active compounds read low 0.974 | S. cerevisiae deletion strains, locus YLR113W, strain HOG1, active compounds read low 1.07 | S. cerevisiae deletion strains, locus YLR221C, strain rsa3, active compounds read low 1.01 | S. cerevisiae deletion strains, locus YLR258W, strain gsy2, active compounds read low 0.997 | S. cerevisiae deletion strains, locus YLR262C, strain YPT6 (second series), active compounds read low 0.914 | S. cerevisiae deletion strains, locus YLR262C, strain YPT6, active compounds read low 0.933 | S. cerevisiae deletion strains, locus YLR268W, strain sec22, active compounds read low 0.984 | S. cerevisiae deletion strains, locus YLR320W, strain mms22, active compounds read low 1 | S. cerevisiae deletion strains, locus YLR330W, strain CHS5, active compounds read low 0.994 | S. cerevisiae deletion strains, locus YLR342W, strain FKS1 (second series), active compounds read low 0.995 | S. cerevisiae deletion strains, locus YLR342W, strain FKS1, active compounds read low 1.01 | S. cerevisiae deletion strains, locus YLR357W, strain rsc2, active compounds read low 1.06 | S. cerevisiae deletion strains, locus YLR370C, strain arc18, active compounds read low 1.01 | S. cerevisiae deletion strains, locus YLR371W, strain rom2, active compounds read low 0.992 | S. cerevisiae deletion strains, locus YLR384C, strain iki3, active compounds read low 1.02 | S. cerevisiae deletion strains, locus YLR418C, strain cdc73, active compounds read low 0.971 | S. cerevisiae deletion strains, locus YML016C, strain PPZ1, active compounds read low 0.997 | S. cerevisiae deletion strains, locus YML032C, strain rad52, active compounds read low 0.97 | S. cerevisiae deletion strains, locus YML120C, strain ndi1, active compounds read low 1 | S. cerevisiae deletion strains, locus YML124C, strain tub3, active compounds read low 0.984 | S. cerevisiae deletion strains, locus YMR058W, strain fet3, active compounds read low 1.01 | S. cerevisiae deletion strains, locus YMR078C, strain ctf18, active compounds read low 0.99 | S. cerevisiae deletion strains, locus YMR125W, strain sto1, active compounds read low 1.01 | S. cerevisiae deletion strains, locus YMR129W, active compounds read low 1 | S. cerevisiae deletion strains, locus YMR205C, strain PFK2, active compounds read low 1.02 | S. cerevisiae deletion strains, locus YMR223W, strain ubp8, active compounds read low 0.974 | S. cerevisiae deletion strains, locus YMR231W, strain pep5, active compounds read low 0.997 | S. cerevisiae deletion strains, locus YMR307W, strain GAS1, active compounds read low 1.02 | S. cerevisiae deletion strains, locus YNL067W, strain RPL9B, active compounds read low 1.01 | S. cerevisiae deletion strains, locus YNL071W, strain lat1, active compounds read low 1.01 | S. cerevisiae deletion strains, locus YNL128W, strain TEP1, active compounds read low 0.992 | S. cerevisiae deletion strains, locus YNL183C, strain NPR1, active compounds read low 0.993 | S. cerevisiae deletion strains, locus YNL209W, strain ssb2, active compounds read low 0.996 | S. cerevisiae deletion strains, locus YNL233W, strain BNI4, active compounds read low 0.997 | S. cerevisiae deletion strains, locus YNL248C, strain rpa49, active compounds read low 1.01 | S. cerevisiae deletion strains, locus YNL250W, strain rad50, active compounds read low 0.985 | S. cerevisiae deletion strains, locus YNL271C, strain bni1, active compounds read low 0.983 | S. cerevisiae deletion strains, locus YNL298W, strain CLA4, active compounds read low 0.997 | S. cerevisiae deletion strains, locus YNL307C, strain MCK1, active compounds read low 0.98 | S. cerevisiae deletion strains, locus YNL322C, strain KRE1 (second series), active compounds read low 1.03 | S. cerevisiae deletion strains, locus YNR049C, strain mso1, active compounds read low 1 | S. cerevisiae deletion strains, locus YNR052C, strain pop2, active compounds read low 0.973 | S. cerevisiae deletion strains, locus YOL006C, strain TOP1, active compounds read low 0.861 | S. cerevisiae deletion strains, locus YOL012C, strain htz1 1.23 | S. cerevisiae deletion strains, locus YOL147C, strain pex11, active compounds read low 0.981 | S. cerevisiae deletion strains, locus YOR001W, strain rrp6, active compounds read low 1 | S. cerevisiae deletion strains, locus YOR061W, strain CKA2, active compounds read low 0.994 | S. cerevisiae deletion strains, locus YOR069W, strain VPS5, active compounds read low 0.99 | S. cerevisiae deletion strains, locus YOR070C, strain gyp1, active compounds read low 1.01 | S. cerevisiae deletion strains, locus YOR080W, strain dia2, active compounds read low 1 | S. cerevisiae deletion strains, locus YOR083W, strain WHI5, active compounds read low 1 | S. cerevisiae deletion strains, locus YOR106W, strain vam3, active compounds read low 1.02 | S. cerevisiae deletion strains, locus YOR136W, strain idh2, active compounds read low 0.98 | S. cerevisiae deletion strains, locus YOR144C, strain elg1, active compounds read low 0.99 | S. cerevisiae deletion strains, locus YOR184W, strain ser1, active compounds read low 1.01 | S. cerevisiae deletion strains, locus YOR231W, strain MKK1, active compounds read low 0.972 | S. cerevisiae deletion strains, locus YOR265W, strain rbl2, active compounds read low 1.01 | S. cerevisiae deletion strains, locus YOR270C, strain vph1, active compounds read low 0.921 | S. cerevisiae deletion strains, locus YOR290C, strain snf2, active compounds read low 1 | S. cerevisiae deletion strains, locus YOR316C, strain cot1, active compounds read low 0.992 | S. cerevisiae deletion strains, locus YPL051W, strain arl3, active compounds read low 1 | S. cerevisiae deletion strains, locus YPL078C, strain atp4, active compounds read low 0.998 | S. cerevisiae deletion strains, locus YPL106C, strain sse1, active compounds read low 1.02 | S. cerevisiae deletion strains, locus YPL240C, strain hsp82, active compounds read low 1.01 | S. cerevisiae deletion strains, locus YPL256C, strain CLN2, active compounds read low 0.986 | S. cerevisiae deletion strains, locus YPR119W, strain clb2, active compounds read low 0.986 | S. cerevisiae deletion strains, locus YPR141C, strain kar3, active compounds read low 0.98 | S. cerevisiae deletion strains, locus YPR163C, strain tif3, active compounds read low 0.991 | S. cerevisiae deletion strains, locus YPR167C, strain met16, active compounds read low 0.969 | S. cerevisiae deletion strains, strain wtn01, active compounds read low 1 | S. cerevisiae strains, strain wild type, active compounds read low 1
